# High-throughput results from PubChem.
# Hits are enriched below; roughly 5.4% of the tested compounds scored in any of these assays.
# ALOX15B inhib: qHTS Assay for Inhibitors of 15-hLO-2 (15-human lipoxygenase 2); Potency, µM (doses to about 57.1 µM), without a hit: top-dose activity change, negative = inhibition, hits mostly inhibitors; Polyunsaturated fatty acid lipoxygenase ALOX15B (Homo sapiens), O15296; actives 0.56% (n = 110,000); purified 15hLO-2, xylenol orange hydroperoxide absorbance; further: potency means the concentration at half of the fitted maximal effect; nearly all actives have a fitted effect of over 60% in size
#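 Purified human 15hLO-2 (50 nM final) preincubated with compounds 15 min at room temperature in 25 mM Hepes pH 7.5, 0.01% Triton X-100, then 45 uM arachidonic acid added for 90 min; hydroperoxide detected via ferrous/xylenol orange, 573/405 nm absorbance ratio.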
# IMPase cell inh: qHTS Assay for Identifying the Cell-Membrane Permeable IMPase Inhibitors. CHO-M1 cells, IP1 accumulation, HTRF TR-FRET ratio. inhibition (IP1 accumulation), % at 46.1 µM. 120,000 tested, under 10 active. AID 901, 2007; active means well fitted curve in the direction sought with a large enough effect in the signal ratio, not every such curve was filed as active; inconclusive means small, poorly fitted or top-dose-only effect, or a change in a side signal; inactive means no such curve, though single readings can be large or run the other way; the % refers to the signal ratio;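 further: cells stimulated with carbachol in lithium chloride buffer; plate controls were DMSO basal wells for no effect and reference inhibitor wells for full effect; higher means more IMPase inhibition seen as more IP1 and lower FRET ratio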
# Target sequence (P97697 whole entry, looked up): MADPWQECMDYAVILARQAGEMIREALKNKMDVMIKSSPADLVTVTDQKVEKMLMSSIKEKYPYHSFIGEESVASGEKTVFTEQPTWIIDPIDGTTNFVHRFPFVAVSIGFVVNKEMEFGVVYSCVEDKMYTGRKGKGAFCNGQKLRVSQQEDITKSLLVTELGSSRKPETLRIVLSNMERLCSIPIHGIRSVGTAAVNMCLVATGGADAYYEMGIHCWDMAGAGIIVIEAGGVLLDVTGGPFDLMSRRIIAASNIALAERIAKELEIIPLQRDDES
#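 CHO-M1 cells (CHO stably expressing M1 receptor), compound up to 46 uM final, stimulated with carbachol (50 uM as added) in buffer with 50mM LiCl, pH 7.4, 30 min at 37C. Cytosolic IP1 read by TR-FRET; AC50 from Hill fits.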
# IMPase Li inh: qHTS Assay for Identifying the Cell-Membrane Permeable IMPase Inhibitors: Potentiation with Lithium. CHO-M1 cells, IP1 TR-FRET (IP-One), carbachol + lithium. Potency, µM (highest dose often 59.4 µM), inactives show at the highest dose activity, negative = IMPase inhibition, usual class: inhibitors. actives 0.35% (n = 210,000). AID 1457, 2008;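 further: IP1 builds up when IMPase is blocked and the TR-FRET signal falls; potency means the concentration at half of the fitted maximal effect; plate controls were basal vehicle for no effect and high inhibitor control for full effect; nearly all actives have a fitted effect of over 50% in size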
#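 Test compounds were applied to CHO-M1 cells previously cultured for 16–30 h at 2000 per well. A small lithium amount accompanied them; after 30 min at 37C, IP1 was quantified by TR-FRET.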
# ALOX12 inhib: qHTS Assay for Inhibitors of 12-hLO (12-human lipoxygenase). Polyunsaturated fatty acid lipoxygenase ALOX12 (Homo sapiens), P18054. purified 12-hLO, xylenol orange hydroperoxide absorbance. Potency, µM (titrated, usually from 57.1 µM), for inactives: at the top dose activity change, negative = inhibition, usual class: inhibitors. actives 0.12% (n = 150,000). AID 1452, 2008; further: potency means the concentration at half of the fitted maximal effect; nearly all actives have a fitted effect of over 55% in size
#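 Hydroperoxide formation by human 12-lipoxygenase from 40 uM arachidonic acid was followed colorimetrically via ferric-xylenol orange complex, using the 573/405 nm absorbance ratio. Enzyme concentration was 150 nM, with 30 min reaction at room temperature.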
# PNC inhibitor: High Content Assay for Compounds that inhibit the Assembly of the Perinucleolar Compartment | PC3M PTB-GFP, PNC prevalence imaging, 16 h; hits give low values | activity change (PNC), negative = inhibition, % at 10 µM | actives 3.1% (n = 140,000);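 active means readout at or below -70, meaning at least 70% loss of cells showing the perinucleolar compartment, a nuclear body marking cancer cells; inconclusive means readout between -30 and a set limit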;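 further: plate controls were DMSO wells for no effect and camptothecin positive control wells for full effect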
#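 Read-out is percentage of cells bearing a perinucleolar compartment, from automated 20x imaging of fixed, Hoechst-stained PC3M PTB-GFP cells. Cells were seeded 4 h, then exposed 16 h to compound (23 nl of library stock) in duplicate plates.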
# HPGD block: qHTS Assay for Inhibitors of HPGD (15-Hydroxyprostaglandin Dehydrogenase); actives 4.3% (n = 150,000); purified HPGD, NADH fluorescence kinetic, PGE2 substrate; 15-hydroxyprostaglandin dehydrogenase [NAD(+)] (Homo sapiens), P15428; Potency, µM, for inactives: at the highest dose activity change, negative = inhibition, hits mostly inhibitors; active means well fitted inhibition curve with a large enough effect, not every such curve was filed as active; inconclusive means small, poorly fitted or top-dose-only effect, or another doubt; inactive means no such curve, though single readings can be large or run the other way; further: potency means the concentration at half of the fitted maximal effect
# Target sequence (P15428 whole entry, looked up): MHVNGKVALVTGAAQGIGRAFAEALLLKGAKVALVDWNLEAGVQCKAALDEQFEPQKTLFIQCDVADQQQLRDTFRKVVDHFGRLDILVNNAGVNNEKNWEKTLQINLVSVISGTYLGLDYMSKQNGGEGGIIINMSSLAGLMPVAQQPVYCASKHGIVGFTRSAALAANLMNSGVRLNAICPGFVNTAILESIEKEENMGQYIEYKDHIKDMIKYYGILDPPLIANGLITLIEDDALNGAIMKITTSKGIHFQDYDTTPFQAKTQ
#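 NADH formation kinetics: reaction with 30 uM PGE2 and 1 mM NAD+ (final), 20 nM enzyme, Tris-HCl pH 8 with Tween 20, after 15 min compound preincubation at room temperature. Fluorescence change, last versus first of five reads.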
# Numbers without * were called inactive; u = inconclusive; x = no result shown; [ ] = remark or other dose. Unless noted, the call rests on the fitted dose curve; in most records, active means well fitted curve in the direction sought with a large enough effect; inconclusive means small, poorly fitted or top-dose-only effect, or another doubt; inactive means no such curve, though single readings can be large; an effect the other way counts as inactive or inconclusive. Unless noted, on the % scale 0 is the no-effect control and ±100 the full control effect.
SMILES,ALOX15B inhib,IMPase cell inh,IMPase Li inh,ALOX12 inhib,PNC inhibitor,HPGD block
O=C(O)c1cnc(-c2ccccc2)nc1-c1ccccc1,x,x,-3%,x,x,x
CCc1nnc(NC(=O)CSc2nnc(-c3cccnc3)n2CC)s1,-1%,-7,29%[38.3 µM],2%,-104*,-9%
CCOc1cc(-c2cc(-c3ccc(N)cc3)nc(N)c2C#N)ccc1O,-23%,-24,-28%[38.3 µM],-10%,66,u
COc1ccc(-n2c(C)nc3cc(C(=O)NCc4ccc5c(c4)OCO5)ccc32)cc1,x,x,0%,-3%,-26,-19%
N[C@@H](Cc1ccc(O)c(O)c1)C(=O)O,4%[25.6 µM],-2[20.6 µM],5%,-5%[25.6 µM],x,-17%
COc1ccc2nc(NS(=O)(=O)c3ccc(NC(C)=O)cc3)sc2c1,-2%,-3,-11%[38.3 µM],-3%,0,28µM*
CCn1c(SCC(=O)O)nnc1-c1ccccc1,3%,-1,-26%[38.3 µM],3%,-96*,-12%
Cc1nn(CCCC(=O)Nc2sc3c(c2C#N)CCC3)c(C)c1[N+](=O)[O-],-21%,7,17%[38.3 µM],-3%,3,22µM*
COc1ccccc1NC(=O)c1sc(NC(=O)c2ccco2)c(C#N)c1C,-6%,-9,26%[38.3 µM],-2%,34,-28%
C=CCn1c(SCC(=O)c2ccc(OC)cc2)nnc1-c1cc2cccc(OC)c2o1,-3%,6,-5%[38.3 µM],-8%,-123*,2%
CSc1ncc(Cl)c(C(=O)C(C#N)c2nc3c(C)cc(C)cc3c(=O)[nH]2)n1 (stereo not given),x,8,14%,3%,-95*,25µM*
Cc1ccccc1C(=O)Nc1ccc2c(C#N)c3nc4ccccc4nc3n2c1,x,x,0%,-2%,14,-20%
CCCC(OC(=O)CN1C(=O)COc2ccccc21)C(=O)NC1CCCC1 (stereo not given),x,4,16%,1%,194,28µM*
CCCc1nc(SCc2ccc(Cl)cc2Cl)n[nH]1,6%,1,24%[38.3 µM],-1%,1,16µM*
CC1Cc2cc(/C(O)=C3/C(=O)C(=O)N(CCCn4ccnc4)C3c3cccnc3)ccc2O1 (stereo not given),31%,-20,11µM*,1%,13,-13%
COc1cc(-c2nnc(-c3cc(OC)c(OC)c(OC)c3)o2)cc(OC)c1OC,x,-6,6%,4%,-100*,u
CN1CCN(C(=O)c2ccc3nc(-c4ccccc4)c(-c4ccccc4)nc3c2)CC1,x,x,18%,x,x,x
Cc1cc(C)c(NC(=O)CSc2nc3ccccc3nc2N2CCCCC2)c(C)c1,x,-3,x,x,x,x
COc1ccccc1N1CCN(C(=O)c2ccc(Nc3nc4ccccc4n4nnnc34)cc2)CC1,x,1,x,x,x,x
COc1ccc2c(=O)c3c(=O)n(Cc4ccco4)c(-c4ccco4)nc3oc2c1,-17%,-2,10%[38.3 µM],-13%,10,22µM*
CNC(=O)CSc1nnc(-c2cc(C)cc(C)c2)o1,-3%,-1,28%[38.3 µM],-5%,-103*,-10%
O=C(c1ccc(N2CCOCC2)cc1)c1cccs1,3%[11.4 µM],6[1.84 µM],10%[38.3 µM],-1%,u,13µM*
Cc1cc(C)n(-c2nc3ccccc3nc2N2CCN(c3cccc(C(F)(F)F)c3)CC2)n1,x,-7,x,x,x,x
CCc1cc2c(NCC3CCCO3)ncnc2s1 (stereo not given),3%,12,10%[38.3 µM],1%,11,14µM*
Cc1ccccc1CN1CCN(CC2CC3C=CC2C3)CC1 (stereo not given),23%,8,50%[38.3 µM],-1%,45,3%
SMILES,ALOX15B inhib,IMPase cell inh,IMPase Li inh,ALOX12 inhib,PNC inhibitor,HPGD block
Cc1cc(S(=O)(=O)N(Cc2ccccc2)Cc2ccc(N(C)C)cc2)ccc1-n1cnnn1,x,20,15%,3%,-119*,-4%
CCOc1ccc(NC(=O)Cn2c(=O)n(Cc3ccc(C(=O)NCc4ccc(C)cc4)cc3)c(=O)c3ccccc32)cc1,x,-7,x,x,x,x
Cc1ccccc1CSCCNS(C)(=O)=O,2%,-6,8%[38.3 µM],-2%,9,2%
CCCCn1cnc2c(SC)ncnc21,-2%[11.4 µM],x,-5%,2%[11.4 µM],x,-10%
COc1ccc(-c2cc(=O)[nH]c(=S)[nH]2)cc1,x,x,-3%,x,x,x
CC(C)C(O)(C(C)C)C(C)C,0%[11.4 µM],x,-4%,-6%[11.4 µM],x,-9%
COc1ccc2cnn(CCOc3cc(C)ccc3C(C)C)c(=O)c2c1OC,x,x,6%,-6%,-113*,-16%
COc1cccc(Cn2c(=O)c(C)nc3cnc(N4CCN(C)CC4)nc32)c1,9%,x,18%,x,x,x
CCOC(=O)Cc1csc(SCC(=O)Nc2sc3c(c2C(N)=O)CCC3)n1,-29%,-9,0%[38.3 µM],-13%,-4,18µM*
COc1cc(C(=O)Nc2ccccc2N2CCN(S(C)(=O)=O)CC2)cc(OC)c1OC,10%,-6,-1%[38.3 µM],-6%,5,-11%
S=C(NCc1ccccc1)Nc1cccc(Cl)c1,x,x,5%,-12%,-28,14µM*
CCOc1cc(C2CC(=O)N3CN(C4CCCCC4)CSC3=C2C#N)ccc1O (stereo not given),u,2,u,u,u,25µM*
N#CC(C#N)=C1C=CC=CN1/C(=C\c1ccco1)C(=O)c1ccc(Br)cc1,x,20,21%,-24%,1,16µM*
Cc1sc2nc(SCC(=O)NCc3cccs3)[nH]c(=O)c2c1C,-8%,7,2%[38.3 µM],0%,6,25µM*
CCOC(=O)c1sc2nc(C)nc(SCC(=O)NC3CCS(=O)(=O)C3)c2c1C (stereo not given),x,x,13µM*,x,x,x
O=C(O)c1ccc(C2Nc3ccccc3-c3nnc(SCc4ccc(Cl)cc4)nc3O2)cc1 (stereo not given),x,11,x,x,x,x
Cc1cc(C)n2nc(SCc3nc4ccccc4[nH]3)nc2n1,8%,5,26%[38.3 µM],12%,u,-15%
COC(=O)[C@@H](NC(=O)Nc1ccc(OC(F)(F)F)cc1)C(C)C,-3%,-9,-2%[38.3 µM],0%,0,28µM*
CCC(=O)N1CC23C=CC(CC2CC12CCCCC2)O3 (stereo not given),-6%,-13,-3%[38.3 µM],-3%,-124*,-4%
O=C(NC1CCN(Cc2ccccc2)CC1)c1ccc(-n2c(=O)c(=O)[nH]c3ccccc32)cc1,x,x,x,-6%,x,0%
Cc1cc(OCC(=O)NC(C)C)cc(C)c1Cl,x,-9,-2%,2%,-100*,-23%
O=C(NCCSc1ccccc1)c1ccccc1Cl,x,x,-1%,-1%,32,13µM*
COc1ccc(O)c(C(=O)c2cnc3c(c2)CN(C)C(=O)N3)c1,x,x,0%,x,x,x
